Source: PubChem BioAssay (several laboratories)
A selection: hits, their analogues and other compounds. The true share with any hit is near 3.8%.
TIM10 inh = growth inhibitors of isogenic TIM10 control yeast, primary screen, counter-screen for tim10-1 yeast inhibitor project, luminescence, uHTS. S. cerevisiae TIM10 strain growth, BacTiter-Glo luminescence, 24 h. inhibition, % at 10 µM. hit rate 1.4% among 330,000;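 active means inhibition of 40% or more at the single tested concentration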;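 further: wild-type TIM10 isogenic control strain grown at permissive 25 °C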
NALP3 yeast inh = NALP3 inflammasome inhibitors in reconstituted yeast, primary screen, luminescence, uHTS. inhibition, % at 10 µM. hit rate 0.39% among 330,000. Yeast reconstituted NLRP3/ASC/caspase-1, beta-gal luminescence, 24 h;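 active means inhibition of 50% or more; inactive means inhibition below 50%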;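 further: plate controls were induced DMSO wells for no effect and uninduced yeast grown without galactose for full effect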
CR mimetic SO = reduction of superoxide in aged yeast, primary screen, HTS; S. cerevisiae aged cells, superoxide DHE fluorescence; hits give low values; superoxide response (% of plate mean), % at 10 µM; hit rate 0.18% among 330,000; AID 2690, 2010;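 active means superoxide response under a set limit, about three screen SD below normal, cut at about 65% in these data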;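 further: yeast aged for seven days with compound at 30 °C before DHE staining; 100% = average MFI of all compound-treated wells on the plate with controls excluded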
tim23-1 inh = growth inhibitors of tim23-1 mutant yeast, primary screen, luminescence, uHTS; S. cerevisiae tim23-1 growth, BacTiter-Glo luminescence, 24 h; inhibition, % at 20 µM; hit rate 1.3% among 330,000;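 active means growth inhibition of the mutant yeast at or above 50%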;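 further: temperature-sensitive mutant grown at 25 °C; plate controls were DMSO-treated mutant yeast for no effect and medium wells lacking yeast for full effect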
tim10-1 inh = growth inhibitors of tim10-1 mutant yeast, primary screen, luminescence, uHTS; hit rate 2.2% among 330,000; AID 463190, 2010; inhibition, % at 20 µM; S. cerevisiae tim10-1 ts strain growth, BacTiter-Glo, 24 h;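 active means inhibition of at least 40%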;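 further: mutant grown at 25 °C; 0% = DMSO wells with yeast and 100% = wells holding no yeast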
tim10-1 confirm = growth inhibitors of tim10-1 mutant yeast, confirmation, single concentration, luminescence, S. cerevisiae. shares compounds with tim10-1 inh. S. cerevisiae tim10-1 ts strain growth, BacTiter-Glo, 24 h. inhibition, % at 20 µM. hit rate 56% among 7,400. AID 463213, 2010;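 active means inhibition of yeast growth at or above a set limit in either of two repeat tests at 20 µM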;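 further: tim10-1 mutant grown at permissive 25 °C to find synthetic lethal compounds; 0% = DMSO yeast wells and 100% = medium wells without yeast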
Numbers without * were called inactive; / = no result given.

SMILES	TIM10 inh	NALP3 yeast inh	CR mimetic SO	tim23-1 inh	tim10-1 inh	tim10-1 confirm
O=c1c2c(nc3n1CCCCC3)sc1c(O)c(Br)ccc12	13	20	110	45	45*	28
O=C(CC1N=C(Cc2ccccc2)NNC1=O)N/N=C/c1ccc([N+](=O)[O-])cc1 (stereo unspecified)	7	-9	101	1	4	/
COc1ccccc1CNC(=O)C1CC(c2ccccc2C(F)(F)F)=NO1 (stereo unspecified)	-1	20	82	25	13	/
COc1ccccc1-c1ccc(Nc2cccc(C(F)(F)F)c2)nn1	-8	3	90	-5	8	/
CCOC(=O)Cc1csc(N/N=C/c2ccccc2)n1	25	3	86	36	41*	20
CCOC(=O)COc1ccc2c3c(c(=O)oc2c1)CCCC3	5	11	94	29	-5	/
O=C(c1ccccc1)c1sc(N2CCCCCC2)nc1-c1ccccc1	18	6	134	36	43*	16
CC(=O)c1cc(CC(=O)N2CCc3c([nH]c4ccccc34)C2c2ccccn2)cs1 (stereo unspecified)	-12	9	96	2	-9	/
Cc1ccc(N2Cc3ccccc3C2=S)cc1	3	31	94	31	42*	26
CCN1c2ccccc2-c2nc3ccccc3n2C1c1cccs1 (stereo unspecified)	27	26	110	38	40*	17
CC(Cc1c[nH]c2ccccc12)C(=O)N1CCN(c2ccccc2F)CC1 (stereo unspecified)	3	9	91	17	97*	19
COc1ccc(-c2noc(C3CCCN(C(=O)CCc4ccccc4)C3)n2)cc1 (stereo unspecified)	37	-33	100	48	42*	33*
CCN(CC)C(=O)c1ncn(C)c1C(=O)N(CC)CC	-3	9	82	-2	-17	/
O=C(c1ccc(-c2nnc(-c3ccccc3)o2)cc1)N1CCCCCC1	11	16	141	6	45*	33*
CCCCOC(=O)Nc1nc(C)c(C(=O)OCC)s1	29	11	77	13	25	/
COc1cc(/C=C(/C#N)C(=O)Nc2ccccc2)c(Br)cc1OCc1ccc(C(=O)O)cc1	31	-55	99	42	43*	40*
CN(C)S(=O)(=O)c1ccc(N2CCCC2)c(C(=O)NNC(=O)COc2ccccc2F)c1	1	-4	98	8	7	/
COc1cc(/C=C/C(=O)N2C(=O)c3cccc(N)c3C2=O)cc(OC)c1OC	37	-4	106	22	43*	29
COc1ccc(N(CC(=O)NCCc2ccc(S(N)(=O)=O)cc2)S(=O)(=O)c2c(C)noc2C)cc1	3	17	92	-5	-8	/
CCOC(=O)C1=C(CSc2nc(-c3ccncc3)ccc2C#N)OC(N)=C(C#N)C1c1ccc(OC)cc1 (stereo unspecified)	21	12	93	48	45*	23
CC1CCCC(C)N1C(=O)COC(=O)CSc1ccc(C(N)=O)cc1[N+](=O)[O-] (stereo unspecified)	-6	14	80	-17	-6	/
Cc1ccc(C(=O)NCC(=O)OCC(=O)NCCc2ccccc2)s1	-4	1	95	11	-3	/
O=S(=O)(Nc1ccc(N2CCCCC2)cc1)c1cccs1	5	-6	101	21	15	/
CCC(CC)C(=O)OCC(=O)NC12CC3CC(CC(C3)C1)C2	26	6	108	29	30	/
O=C(NC1CCCCC1)c1ccc(-c2cccc([N+](=O)[O-])c2)o1	28	17	106	40	41*	25
O=C(NCc1ccc(F)cc1)c1ccc(N2CCc3ccccc32)c([N+](=O)[O-])c1	18	27	96	39	42*	26
C=CCN=c1scc(-c2ccc(F)cc2)n1/N=C/c1ccccn1	35	-7	92	27	41*	14
CC(C)[C@H](NC(=O)C1CC(=O)N(c2ccc3c(c2)OCO3)C1)C(=O)NC1CCCC1 (stereo partly specified)	-11	10	82	-9	-3	/
Oc1c(Br)cc(Cl)cc1C=Nc1ccc(N2CCOCC2)cc1	13	21	109	36	27	/
